In PubChem BioAssay AID602449 (Sanford-Burnham Center for Chemical Genomics, 2012):
The campaign covered roughly 360,000 compounds. About 5,000 (1.4%) were called active. For the sample, actives were picked, then their nearest neighbours and some compounds at random. Values without a mark were called inactive.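 The calls were made as follows: active = inhibition of 50% or more, scaled per plate between neutral and stimulator controls; inactive = the rest.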

Experiment: blockers of Ca2+-induced mitochondrial swelling – biochemical, isolated mouse mitochondria, absorbance, primary screen (AID 602449);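 also: 0% = DMSO wells given calcium and 100% = 1 mM EGTA wells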
Conditions: 30 min, at 10 µM, active compounds read high

| Compound | inhibition |
| --- | --- |
| CN1CCN(CCNC(=O)Nc2ccccc2[N+](=O)[O-])CC1 | -0.3% |
| O=C(c1ccncc1)N1CCN(S(=O)(=O)c2cc(C(F)(F)F)cc(C(F)(F)F)c2)CC1 | 106% (active) |
| COc1ccc(/C=C/C(=O)c2c(O)cc(OC)cc2OC)cc1 | 1.2% |
| CC(C)CC(=O)N/C(N)=N/c1nc2ccccc2s1 | 81.8% (active) |
| CC12CN(NC(=O)c3ccc(Cl)cc3)C3(C#N)CC1CCC23C (stereo unspecified) | 8.6% |
| CC(Nc1ccccc1)c1cccnc1 (stereo unspecified) | -1.4% |
| CC1(C)Cc2c(cnn2-c2cccc(F)c2)C(NC(=O)c2cc[n+]([O-])cc2)C1 (stereo unspecified) | -0.8% |
| O=C(Nc1ccc(F)cc1)C1CCN(C(=O)c2ccc([N+](=O)[O-])cc2)CC1 | 0.6% |
| Cn1c(N2CCOCC2)c(C=O)c2ccccc21 | -0.1% |
| CCCNC(=O)c1ccccc1NC(=O)CSCc1ccc(OC)cc1 | 0% |
| c1ccc(-c2cn3c(n2)CCc2ccc4cccnc4c2-3)cc1 | -2% |
| CCc1cc2c(N3CCN(c4nnc(CC)s4)CC3)ncnc2s1 | 58.3% (active) |
| Cc1c(C(=O)NCC2CC2)sc(=O)n1Cc1cccc(F)c1 | -2.3% |
| O=C(Nc1cc(S(=O)(=O)N2CCOCC2)ccc1Cl)c1cc(=O)c2ccccc2o1 | -1.5% |
| CCC(c1nc2ccccc2[nH]1)n1c(=O)c(-c2cccs2)nc2ccccc21 (stereo unspecified) | 2.6% |
| CC(C)(C)c1nnc(NC(=O)C2c3ccccc3Oc3ccccc32)s1 | 6.5% |
| COC(=O)[C@@]1(Cc2ccc(F)cc2)[C@H]2c3cc(C(=O)N(C)C)n(CCc4c[nH]c5ccc(OC)cc45)c3C[C@H]2CN1C(=O)c1ccccc1 | -3.6% |
| O=C(Nn1cnc2ccccc2c1=O)c1ccc(F)cc1Cl | 0.6% |
| O=C(OC1CC2CC1[C@H]1CCCCN1C2=O)N1CCOCC1 (stereo partly specified) | -3% |
| CCOC(=O)C1CCCN(S(=O)(=O)c2ccc(-n3cnnn3)c(C)c2)C1 (stereo unspecified) | 0.9% |
| CC(C)(C)c1ccc(CCC2OCC(CN3CCOCC3)O2)cc1 (stereo unspecified) | 3.3% |
| O=C1CCCCC1Sc1ccc(Cl)cc1[N+](=O)[O-] (stereo unspecified) | -0.4% |
| COCCn1c(CN2CCC(Cc3ccccc3)CC2)nc2c1c(=O)n(C)c(=O)n2C | 83.7% (active) |

| Compound | inhibition |
| --- | --- |
| COC(=O)C1C(=O)NCC1c1ccc(OC)cc1 (stereo unspecified) | 1.1% |
| O=C(NCCOc1ccccc1F)Nc1ccc(Br)cc1 | 87.9% (active) |
| COc1ccc(NC(=O)CN(C)C(=O)c2ccc(NC3CC3)c([N+](=O)[O-])c2)cc1 | 0.5% |
| O=C(Nc1nc2ccc([N+](=O)[O-])cc2s1)c1ccncc1 | 68.5% (active) |
| CCC(C)(C)c1ccc(Oc2ccc(NC(=O)COC(=O)C3=COCCO3)cc2)cc1 | 79.2% (active) |
| CNS(=O)(=O)c1ccc(NC(=O)Nc2ccc3c(c2)OCO3)cc1 | 0.6% |
| CC(=N\NC(=O)c1cc(Br)ccc1O)/C(=N/O)C(=O)Nc1ccccc1 | 76.8% (active) |
| COC(=O)c1ccc(NC(=O)c2ccccc2NS(=O)(=O)c2ccccc2)cc1 | 102% (active) |
| Cc1cc(C(=O)OCC(=O)Nc2nnc(C(C)C)s2)c2ccccc2n1 | 22.9% |
| COc1cccc(CNc2ncc(-c3ccccc3)n2C)c1 | 2% |
| Cc1ccc2c(c1)C1CN(C)CCC1N2C(=O)c1ccccc1NS(=O)(=O)c1ccc(F)cc1C (stereo unspecified) | -0.2% |
| NS(=O)(=O)c1ccc2nc(NC(=O)C3=COCCO3)sc2c1 | -0.6% |
| CCOC(=O)Cc1csc(SCC(=O)NC(C)C23CC4CC(CC(C4)C2)C3)n1 (stereo unspecified) | -0.5% |
| CCCc1cc(=O)n2[nH]c(C)c(-c3ccc(Cl)cc3)c2n1 | 1.2% |
| CC(C)(C)NC(=O)NC(=O)COC(=O)Cc1c(F)cccc1Cl | 2% |
| CN(CC(=O)Nc1ccc(Cl)cc1)CC(=O)Nc1cccc2ccccc12 | 0.6% |
| Cc1cccc(NC(=S)NCCc2ccc(F)cc2)c1C | 0.7% |
| Cc1cc(Cl)ccc1NC(=S)NCCCN1CCCC1=O | 0.5% |
| CCc1oc(-c2ccc(OC)cc2)c(C(=O)OCCCCCO)c1C(C)OCCO (stereo unspecified) | 0.2% |
| Cc1c(NC(=S)NCc2ccc(F)cc2)cccc1[N+](=O)[O-] | 96.5% (active) |
| COc1ccc(CCC(C)N2CCc3ccccc3C2)cc1 (stereo unspecified) | -0.5% |
| COc1ccc(OC)c(C(O)c2ncc(-c3cccc(C(F)(F)F)c3)[nH]2)c1 (stereo unspecified) | 1% |
| Cc1nc(C)c2c(c1C(F)(F)F)-c1ccccc1C2(F)F | -0.4% |

| Compound | inhibition |
| --- | --- |
| CN1CCN(CCNC(=O)Nc2ccc([N+](=O)[O-])cc2)CC1 | 93.8% (active) |
| Cc1cc(C(=O)COC(=O)C2CC2)c(C)n1-c1ccc(F)cc1 | 0.2% |
| CCCc1nn(C)c2c(=O)[nH]c(-c3cc(S(N)(=O)=O)ccc3OCC)nc12 | -0.3% |
| COCC(C)n1c(C)cc(C(=O)CSc2cc(C)c3ccccc3n2)c1C (stereo unspecified) | 3.2% |
| FC(F)(F)Oc1ccc(NC(=S)NCc2ccccc2)cc1 | 77.1% (active) |
| CCC(C)N1C(=O)S/C(=C/c2ccc(Sc3nc4ccccc4[nH]3)o2)C1=O (stereo unspecified) | 91.9% (active) |
| CC(=O)c1ccc(NC(=O)Nc2ccc([N+](=O)[O-])cc2C)cc1 | 94.4% (active) |
| Cn1c(-c2sccc2OCc2cccc(C(F)(F)F)c2)n[nH]c1=S | 0.2% |
| Cc1cc(=O)cc(C)n1-c1ccc(Cl)c(Cl)c1 | -0.1% |
| CCCOc1ccc(Cc2c(O)nc(SC)[nH]c2=O)cc1C | 0.9% |
| CSc1nccc(NC(=O)c2ccc(C(C)(C)C)cc2)n1 | 95.6% (active) |
| CSc1ccc(/C=N/NC(=O)c2cccc(Cl)c2)cc1 | 3% |
| COc1ccccc1C(=O)NC(=S)Nc1ccc(N2CCOCC2)cc1 | -1.6% |
| N/C(=N\S(=O)(=O)c1cc(C(F)(F)F)cc(C(F)(F)F)c1)c1cccs1 | 35.4% |
| O=C(NNC(=O)c1ccc(-n2cncn2)c([N+](=O)[O-])c1)c1ccccc1 | -2.8% |
| O=C(NC1CCCC1)C1c2ccccc2OCC(=O)N1CC(F)(F)F (stereo unspecified) | -0.2% |
| O=C(NCCCn1ccnc1)C(=O)c1cn(CC(=O)N2CCCCCC2)c2ccccc12 | 0% |
| O=C(CN1C(=O)NC2(CCCCCCC2)C1=O)NCc1ccc(F)cc1 | -0.5% |
| OC(c1ccccc1)(c1ccccc1)C1CCN(CCCOc2ccccc2)CC1 | 4.5% |
| CCN(CC)S(=O)(=O)c1ccc(N(C)Cc2ccc(C(F)(F)F)cc2)nc1 | 94% (active) |
| O=C(NC1CCN(Cc2ccccc2)CC1)c1ccc(Oc2cc(Cl)cc(Cl)c2)o1 | 10.6% |
| CCCNC(=O)CN(Cc1ccccc1F)S(=O)(=O)c1ccc(C)cc1 | 1.8% |
| COc1ccc(NC(=O)CN(C)S(=O)(=O)c2ccccc2)cc1OC | -0.5% |

| Compound | inhibition |
| --- | --- |
| COCCOCCn1cnc2ccccc21 | -0.6% |
| C=C(C)c1cccc(C(C)(C)NC(=O)NCCN(CC)CC)c1 | 1.1% |
| CCC(C)NC(=O)CN(C1CCCCC1)S(C)(=O)=O (stereo unspecified) | -1.2% |
| COc1ccc(Cl)cc1C(=O)NNC(=S)NC1CCCC1 | -0.5% |
| CCCN(Cc1cc2cccc(C)c2[nH]c1=O)S(C)(=O)=O | -1.3% |
| CC(C(=O)Nc1ccc(O)c(C(=O)O)c1)N1C(=O)/C(=C/c2cccs2)SC1=S (stereo unspecified) | -1.2% |
| CC(C)c1ccc(C=NNc2ccc([N+](=O)[O-])cn2)cc1 | 7% |
| CC(C)Cc1nnc(NC(=O)CCC(=O)Nc2ccc3cn[nH]c3c2)s1 | 2% |
| Cn1nccc1NC(=O)Nc1ccc(OC(F)(F)F)cc1 | 60.1% (active) |
| O=C(NCCNc1ccc([N+](=O)[O-])cc1)c1cccc2c(Br)cccc12 | 77.6% (active) |
| CN(C)CCN=c1cc(-c2ccccc2)oc2ccc(Cl)cc12 | 3% |
| Cc1c2cnn(CC(=O)NCCCN3CC(C)CC(C)C3)c(=O)c2c(C)n1Cc1ccc(Cl)cc1 (stereo unspecified) | -0.1% |
| CCc1ccc(C(=O)NNC(=O)C2CCN(c3ncnc4sc(C)c(C)c34)CC2)cc1 | -0.3% |
| Cc1c(S(=O)(=O)NC(C)c2ccccc2)c(=O)n(C)c(=O)n1C (stereo unspecified) | 1.4% |
| Cc1cc(C)c(C#N)c(SCC(=O)N(CC(C)C)C2CCS(=O)(=O)C2)n1 (stereo unspecified) | -1.7% |
| CCc1nc2c(OCc3cccc(OC)c3)cccn2c1N(C)C(=O)C(C)C | -1.6% |
| CN(C)C(CNC(=O)c1cccc(S(=O)(=O)Nc2ccc(Br)cc2)c1)c1ccco1 (stereo unspecified) | -0.5% |
| COc1ccc(NC(=O)c2cccc(Cl)c2)c[n+]1[O-] | 1.1% |
| CCc1cccc(NC(=S)N(CCN(C)C)C2CCN(C(C)C)CC2)c1 | -1.2% |
| CCCOc1ccc(Cc2c(Cl)nc(SC)nc2NC)cc1 | 95.3% (active) |
| Cc1nc(N2CCOCC2)c2c(C)c(C(=O)Nc3ccc(C(F)(F)F)cc3)sc2n1 | 72.5% (active) |
| COc1cc(NC(=O)c2[nH]cnc2C(N)=O)cc(C(=O)Nc2cccc(C(F)(F)F)c2)c1 | 0% |
